In PubChem BioAssay:

System: wheat germ agglutinin (Triticum aestivum), Alexa647-labelled
Experiment: wheat germ agglutinin binders on compound microarrays, profiling panel, artefact control for SMM control-protein annotation, biochemical, small-molecule microarray, 635/667 nm fluorescence (AID 1140);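 also: score merges 667 nm feature emission with signal to noise over triplicate slides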
Conditions: WGA-A647 binding, 635 nm fluorescence, higher = more signal

Row | SMILES | composite z-score
1 | C=CC[C@H](OC(=O)Nc1ccc(SC)cc1)c1ccc(O)c2ccccc12 | 0.937
2 | O=C1O[C@@H](c2ccccc2)[C@@H](c2ccccc2)N2[C@@H](c3ccc(OCCO)cc3)[C@]3(C(=O)Nc4ccc(C#CC5=CCCCC5)cc43)[C@@H](C(=O)NC[C@H](O)c3ccccc3)[C@H]12 | 0.254
3 | O=C1O[C@H](c2ccccc2)[C@H](c2ccccc2)N2[C@H]1[C@@H](C(=O)O)[C@]1(C(=O)Nc3ccc(C#CCCO)cc31)[C@H]2c1ccccc1OCCO | 0.842
4 | CC(C)c1ccc(NN2C(C(O)c3ccc(C#N)cc3)C=CC3C(=O)N(c4ccccc4)C(=O)C32)cc1 (stereo not given) | 0.949
5 | C[N+](C)(C)CCCC[C@@H]1NC(=O)[C@@H]2C[C@H](C(=O)NCCCCCCN)[C@H](c3cccc(OCCO)c3)N2C1=O | 1.11
6 | CC(C)[Si]1(C(C)C)OCc2cc(C3CC3)nc(-c3ccc(Oc4ccccc4)cc3)c21 | -0.596
7 | COCCOC(=O)N1C(=O)[C@@]2(c3cc(C#CC4(O)CCCCCC4)ccc31)[C@H](c1ccc(O)cc1)N1[C@H](c3ccccc3)[C@H](c3ccccc3)OC(=O)[C@H]1[C@@H]2C(=O)N1CCN(c2ncccn2)CC1 | 0.417
8 | COC(=O)c1c(CC[C@@H](CO)NC(=O)N[C@@H](C)Cn2cc(-c3ccccn3)nn2)oc(C(C)=O)c1C(=O)OC | 0.184
9 | CCOC(=O)[C@@H]1CCCCN1C(=O)C(=O)OC | -0.48
10 | CN(C)c1ccc(C(O)C2C=CC3C(=O)NC(=O)C3N2Nc2ccccn2)cc1 (stereo not given) | 0.423
11 | CC#CCO[Si](C#Cc1ccccc1)(C(C)C)C(C)C | -0.874
12 | CC(=O)N1CC2(CC2)CC1c1ccccc1 (stereo not given) | 0.251
13 | COCCOC(=O)N1C(=O)[C@@]2(c3cc(C#CCC(C(=O)OC)C(=O)OC)ccc31)[C@H](c1ccc(OCCO)cc1)N1[C@H](c3ccccc3)[C@H](c3ccccc3)OC(=O)[C@H]1[C@@H]2C(=O)N1CCc2cc(OC)c(OC)cc2C1 | 1.08
14 | C=CCC(OC(C)=O)[C@@H]1[C@@H](N(Cc2cccc3ccccc23)C(=O)Cc2ccc(F)cc2)c2cc(OCCCO)ccc2N1C(=O)c1ccc2ccccc2c1 (stereo not given in full) | 0.0096
15 | CN1C2C=C(CCCO)C(C3C(=O)N(C(N)=O)C(=O)C32)C1C1CC1 (stereo not given) | -0.123
16 | CCCN1C(=O)[C@]2(Cc3ccccc31)N=C(c1ccc(OCCCO)cc1)O[C@@H]2c1ccccc1 | 1.11
17 | NCCCCCNC(=O)[C@@H]1C[C@@H]2C(=O)N[C@@H](CCCCN)C(=O)N2[C@@H]1c1ccc(O)cc1 | 1.14
18 | Cc1ccc(C(C)CC(O)C2C=CC3C(=O)N(c4ccccc4)C(=O)C3N2Nc2ccccc2)o1 (stereo not given) | 0.982

Row | SMILES | composite z-score
19 | CCCNC(=O)[C@@H]1c2ccccc2C(=O)N(Cc2ccc(OC(F)(F)F)cc2)[C@H]1c1ccc(CO)cc1 | 0.0988
20 | CC(C)C(CO)N1C(=O)[C@@H]2[C@H]3C(=O)OCC=C[C@H]3OC23C=CCN(c2ccc(Cl)cc2)C(=O)[C@@H]13 (stereo not given in full) | -0.928
21 | CC(C)c1ccc(NN2C(C(O)c3ccc(F)cc3)C=CC3C(=O)N(c4ccccc4)C(=O)C32)cc1 (stereo not given) | 0.886
22 | OCCCC1=CC(c2ccc(CN3CCCC3)cc2)N(Cc2cc3c(cc2Br)OCO3)CC1 (stereo not given) | 0.266
23 | COc1cc2c(cc1O)C(c1cccs1)N(Cc1cc3c(cc1Br)OCO3)CC2 (stereo not given) | 0.544
24 | CCCNC(=O)[C@@]1(Sc2ccc(C)cc2)CC(=O)N(C2Cc3ccccc3C2)[C@@H]1c1ccc(CO)cc1I | 0.157
25 | CC(C)=C1C(=O)C(c2ccccc2)=C2CN3C(=O)N(CCc4ccccc4)C(=O)[C@]3(Cc3ccc(C(F)(F)F)cc3)[C@H]21 | 0.8
26 | COc1cccc(C)c1NC(=O)O[C@H]1[C@H](OC(=O)Nc2ccccc2-c2ccccc2)[C@H](OC(=O)Nc2ccccc2-c2ccccc2)[C@@H](OC)O[C@@H]1CO | 0.79
27 | COCCCNC(=O)[C@@]1(CCC(=O)OC(C)(C)C)N=C(c2ccc(OCCCO)cc2)O[C@H]1c1ccccc1N=[N+]=[N-] | 0.548
28 | COc1cc2c(cc1O)C(c1ccc(CN3CCCC3)cc1)N(Cc1cc3c(cc1Br)OCO3)CC2 (stereo not given) | 0.688
29 | CCCC[C@@H](O)C1=C(COC)C[C@H]2C(=O)N(C)C(=O)[C@H]2[C@H]1CO | -0.11
30 | COC(=O)C(CC#Cc1ccc2c(c1)[C@]1(C(=O)N2)[C@H](c2ccc(O)cc2)N2[C@H](c3ccccc3)[C@H](c3ccccc3)OC(=O)[C@H]2[C@@H]1C(=O)NC[C@H](O)c1ccccc1)C(=O)OC | 0.9
31 | COC(=O)C1=CC(CCCO)=CC(c2ccc(CN3CCCC3)cc2)N(Cc2cccc(OC(F)(F)F)c2)C=C1C(=O)OC (stereo not given) | 1.11
32 | NC(=O)NCC#Cc1ccc2c(c1)[C@]1(C(=O)N2)[C@H](c2ccccc2OCCO)N2[C@H](c3ccccc3)[C@H](c3ccccc3)OC(=O)[C@H]2[C@@H]1C(=O)O | 0.225
33 | COC(=O)[C@@H]1N=C(c2ccc(OCCCO)cc2)O[C@@H]1c1ccccc1 | -0.0306
34 | C=CCC(OC(C)=O)[C@@H]1[C@@H](N(Cc2cccc3ccccc23)C(=O)Cc2ccc(OC)cc2)c2cc(OCCCO)ccc2N1C(=O)c1ccc(-c2ccccc2)cc1 (stereo not given in full) | 0.297
35 | CC(C)[Si]1(C(C)C)OCc2cc(-c3ccc(-c4ccc(Cl)c(Cl)c4)o3)nc(-c3ccccc3)c21 | -0.0496
